# Laboratory results as given in PubChem BioAssay.
# Active and inactive are the calls of the source. Unless noted, the rule behind the calls is not given here.
# Key:
# [1] = resazurin metabolic signal in HepG2 cells – cell-based, resazurin fluorescence, 24 h, PK04 Diversity Set, profiling panel (AID 1172); settings: HepG2 viability, higher = more signal
# [2] = budding yeast growth changes without added modifier – OD600, strain BY4716, 24 h, basal condition, primary screen (AID 1173); settings: S. cerevisiae BY4716 growth, OD600, 24 h; higher = more signal, called active from +8 up or from −8 down
# [3] = viability profiling in MM1S myeloma cells – cell-based, resazurin fluorescence, basal, 24 h, PK04 Diversity Set, profiling panel (AID 1174); settings: higher = more signal, called active from +8 up or from −8 down;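 note: MM1S multiple myeloma cell line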
# [4] = molecular target: Dihydroorotate dehydrogenase (quinone), mitochondrial (Plasmodium falciparum (isolate 3D7)) (UniProt Q08210); assay: inhibition of P. falciparum DHODH – biochemical, C-terminal His tag, absorbance 600 nm, primary screen (AID 1175); settings: PfDHODH enzyme, DCIP absorbance 600 nm; higher = more signal, called active from +8 up or from −8 down;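 note: recombinant parasite enzyme with a five histidine tag at its C terminus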
# [5] = inhibition of PAO1 biofilm formation – strain PAO1, LB-PBS medium, absorbance 600 nm, primary screen (AID 1176); settings: P. aeruginosa PAO1 growth/biofilm, A600, 12 h; higher = more signal
# [6] = growth modulation of vineyard yeast isolate – strain RM11-1a, OD600, basal, 24 h, primary screen (AID 1177);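 note: cultures grown under basal conditions with no added stressor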; settings: S. cerevisiae RM11-1a growth, OD600, 24 h; higher = more signal, called active from +8 up or from −8 down
# [7] = growth of efflux-deficient E. coli DRC39 – strain DRC39, OD650, 24 h, E. coli filamentation inducers, primary screen (AID 1178);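 note: growth measured as culture turbidity by optical density at 650 nm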; settings: E. coli DRC39 acrAB, higher = more signal, called active from +8 up or from −8 down
# [8] = growth of efflux-deficient E. coli DRC39 – strain DRC39, OD650, 48 h, E. coli filamentation inducers, primary screen (AID 1179);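 note: screen aims at cell division blockers that make cells filament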; settings: E. coli DRC39 delta-acrAB growth, higher = more signal, called active from +8 up or from −8 down
# [9] = viability profiling in RPMI8226 myeloma cells – cell-based, resazurin fluorescence, basal, 24 h, PK04 Diversity Set, profiling panel (AID 1180); settings: higher = more signal;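 note: RPMI8826 multiple myeloma cell line at 5000 cells per well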
# [10] = molecular target: E3 ubiquitin-protein ligase XIAP (Homo sapiens) (UniProt P98170); assay: small molecules binding XIAP protein – biophysical, small-molecule microarray, fluorescence 635 nm, primary screen (AID 1181); settings: higher = more signal;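 note: score merges 667 nm emission and signal to noise over triplicate slides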
# [11] = system: XIP peptide (Xip251-270) binding; assay: XIP fragment 251-270 binding compounds – biochemical, small-molecule microarray, fluorescence 635/667 nm, 0.1 µg/mL protein, primary screen (AID 1182); settings: fluorescent protein binding, 635 nm, higher = more signal, called active from +8 up or from −8 down
# XIP peptide (Xip251-270) = assay: compounds binding XIP fragment 251-270 – biochemical, small-molecule microarray, fluorescence 635/667 nm, 0.5 µg/mL protein, primary screen (AID 1183); settings: fluorescence 635 nm, higher = more signal
# [12] = blood-stage malaria parasite viability loss – strain 3D7, DAPI fluorescence, 100 nL, primary screen (AID 1184);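 note: parasites grown inside human red blood cells in medium with human serum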; settings: P. falciparum 3D7 growth, 3 d, higher = more signal
# [13] = molecular target: Homeobox protein Hox-A13 (Mus musculus) (UniProt Q62424); assay: disruptors of Hoxa13 oligonucleotide interaction – biochemical, fluorescence polarization, labeled oligonucleotide, primary screen (AID 1185); settings: Hoxa13:DNA binding, 15 min, higher = more signal, called active from +8 up or from −8 down
# [14] = blockers of DNA damage checkpoint Chk1 activation – imaging, HeLa, hydroxyurea, phospho-Chk1 antibody, percent positive cells, primary screen (AID 1186); settings: hydroxyurea-induced phospho-Chk1 immunofluorescence imaging, higher = more signal
# [15] = blockers of DNA damage checkpoint Chk1 activation – imaging, HeLa, hydroxyurea, phospho-Chk1 nuclear intensity, primary screen (AID 1187); settings: hydroxyurea-induced phospho-Chk1 immunofluorescence imaging, higher = more signal
# Sequence of E3 ubiquitin-protein ligase XIAP (Homo sapiens) (P98170 whole entry, looked up, the tested form may be a part): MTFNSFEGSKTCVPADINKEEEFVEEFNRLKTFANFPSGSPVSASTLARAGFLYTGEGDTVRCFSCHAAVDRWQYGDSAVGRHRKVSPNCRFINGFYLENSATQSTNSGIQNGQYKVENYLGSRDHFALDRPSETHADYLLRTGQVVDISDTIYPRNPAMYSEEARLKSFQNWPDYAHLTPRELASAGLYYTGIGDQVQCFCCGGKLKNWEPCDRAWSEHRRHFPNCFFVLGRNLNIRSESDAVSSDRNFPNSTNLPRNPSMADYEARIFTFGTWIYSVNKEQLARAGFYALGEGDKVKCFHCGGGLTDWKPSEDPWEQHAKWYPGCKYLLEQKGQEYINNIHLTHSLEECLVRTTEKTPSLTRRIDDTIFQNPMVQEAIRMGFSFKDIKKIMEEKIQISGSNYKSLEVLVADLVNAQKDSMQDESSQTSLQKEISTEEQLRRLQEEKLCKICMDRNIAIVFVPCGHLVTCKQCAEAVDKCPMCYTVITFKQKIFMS
# Sequence of Homeobox protein Hox-A13 (Mus musculus) (Q62424 whole entry, looked up): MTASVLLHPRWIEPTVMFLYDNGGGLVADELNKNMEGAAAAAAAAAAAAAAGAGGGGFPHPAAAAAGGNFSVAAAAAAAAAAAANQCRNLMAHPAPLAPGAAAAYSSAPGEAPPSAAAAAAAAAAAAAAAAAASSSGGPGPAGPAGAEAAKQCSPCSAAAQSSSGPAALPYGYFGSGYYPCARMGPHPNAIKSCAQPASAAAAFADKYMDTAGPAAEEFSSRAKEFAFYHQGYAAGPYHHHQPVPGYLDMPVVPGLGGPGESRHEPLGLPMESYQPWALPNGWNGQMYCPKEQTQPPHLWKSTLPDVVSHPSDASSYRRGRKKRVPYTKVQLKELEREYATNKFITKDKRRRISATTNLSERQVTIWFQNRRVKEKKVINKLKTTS
# Sequence of Dihydroorotate dehydrogenase (quinone), mitochondrial (Plasmodium falciparum (isolate 3D7)) (Q08210 whole entry, looked up): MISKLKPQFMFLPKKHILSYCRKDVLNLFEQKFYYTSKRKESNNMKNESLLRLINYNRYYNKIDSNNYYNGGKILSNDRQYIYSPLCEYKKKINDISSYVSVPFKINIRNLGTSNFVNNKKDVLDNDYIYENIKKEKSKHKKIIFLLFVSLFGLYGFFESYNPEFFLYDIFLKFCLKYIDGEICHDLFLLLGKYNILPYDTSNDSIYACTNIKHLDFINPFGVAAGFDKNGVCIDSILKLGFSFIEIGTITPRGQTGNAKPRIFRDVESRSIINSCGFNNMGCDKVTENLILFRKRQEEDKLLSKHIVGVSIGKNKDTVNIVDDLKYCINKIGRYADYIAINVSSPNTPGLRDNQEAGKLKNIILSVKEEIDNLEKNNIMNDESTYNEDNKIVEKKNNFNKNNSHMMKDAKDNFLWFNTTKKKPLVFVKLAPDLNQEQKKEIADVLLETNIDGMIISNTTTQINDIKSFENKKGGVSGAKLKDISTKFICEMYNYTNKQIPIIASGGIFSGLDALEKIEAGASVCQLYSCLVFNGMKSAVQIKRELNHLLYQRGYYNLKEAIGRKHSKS
Structure (SMILES),z-score [1],z-score [2],z-score [3],composite z-score [4],z-score [5],z-score [6],z-score [7],z-score [8],z-score [9],composite z-score [10],composite z-score [11],composite z-score (XIP peptide (Xip251-270)),z-score [12],z-score [13],z-score [14],z-score [15]
CCOC(=O)CCN1C(=O)[C@H]2[C@H]3[C@H](O)[C@H](O)CC(=O)[C@H]3CC[C@H]2C1=O,-0.228,-0.329 (inactive),0.552 (inactive),-2.85 (inactive),0.0122 (inactive),-0.336 (inactive),0.231 (inactive),-1.81 (inactive),0.566,0.065,-0.245 (inactive),0.23,-1.18,0.804 (inactive),–,–
O=C1[C@H]2[C@H]3[C@H](O)[C@H](O)CC(=NO[C@@H]4O[C@H](CO)[C@@H](O)[C@H](O)[C@H]4O)[C@H]3CC[C@H]2C(=O)N1C1CCCCC1,0.241,0.205 (inactive),-0.655 (inactive),0.26 (inactive),-0.613 (inactive),-0.629 (inactive),0.411 (inactive),0.232 (inactive),-0.815,0.155,0.269 (inactive),0.653,0.418,-4.7 (inactive),–,–
CCCCCN1CC=CC23O[C@@H]4C=CCOC(=O)[C@@H]4[C@H]2C(=O)N(C(CO)C(C)C)[C@@H]3C1=O (stereo partly specified),0.862,1.02 (inactive),0.111 (inactive),0.204 (inactive),0.0126 (inactive),0.89 (inactive),-0.128 (inactive),-0.301 (inactive),-0.0045,0.266,0.824 (inactive),0.907,-0.303,-4.81 (inactive),-0.0211 (inactive),0.0917 (inactive)
O=C1c2ccccc2[C@@]2(Cc3ccccc3N(C3CC3)C2=O)[C@H](c2ccc(CO)cc2)N1Cc1ccccc1C(F)(F)F,-0.506,0.194 (inactive),0.187 (inactive),-9.3 (active),0.242 (inactive),-0.887 (inactive),-0.201 (inactive),-0.136 (inactive),-0.398,0.0428,-0.27 (inactive),0.926,-1.42,-2 (inactive),0.0523 (inactive),0.145 (inactive)
C#C[C@@H]1Oc2ccccc2S(=O)(=O)N2CCC[C@H]12,-0.768,-2.6 (inactive),-0.46 (inactive),0.515 (inactive),0.0359 (inactive),0.494 (inactive),-0.689 (inactive),-0.816 (inactive),-0.776,-0.38,-0.037 (inactive),-0.149,-0.0728,-0.61 (inactive),0.723 (inactive),0.595 (inactive)
